Reference: PubChem BioAssay (NCATS)
Several values for one entry are separate records, joined by “and”; a condition that tells them apart may be missing. Identical values can stand only once. Records with an inconclusive call do not appear. A structure can be active in one record and inactive in another. Activity calls are given as the source filed them. Unless noted, calls follow the shape of the dose curve; as a rule, active = well fitted curve in the direction sought with a large enough effect; inconclusive = small, poorly fitted or top-dose-only effect, or another doubt; inactive = no such curve, though single readings can be large; an effect the other way counts as inactive or inconclusive.

Assays:
[1] = Primary qHTS for small molecule stabilizers of the endoplasmic reticulum resident proteome: Secreted ER Calcium Modulated Protein (SERCaMP) assay (AID 1508630); also: potency is read from the fitted curve at half-maximal effect; as to activity change, negative = inhibition: % is scaled to controls: 0 for no effect and ±100 for the full control effect
How it was run: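 The SH-SY5Y reporter protocol was run at 3 concentrations up to 38.3 uM (primary) or 11 concentrations (follow-up): 16 h compound, 100 nM thapsigargin for 4 h, then extracellular luciferase luminescence.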

[2] = A High-Content qHTS Against Drug Library for the Identification of Small Molecules that Inhibit DYT1 Early Onset Primary Dystonia-Associated Cell Pathology (AID 1645839; calls by dose curve)
How it was run: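 Induced EGFP-delE TorsinA cells are imaged after 48 h of compound treatment. Punctate fusion-protein distribution gives the %pathology value, while nuclei counts flag toxicity. Wild-type EGFP-hTOR1A cells define the normal pattern.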

[3] = molecular target: Cytochrome P450 2D6 (Homo sapiens) (UniProt P10635); experiment: Cytochrome P450 family 2 subfamily D member 6 (CYP2D6) small molecule antagonists: luciferase biochemical (cell-free) qHTS assay (AID 1645840; active = well fitted curve in the direction sought with a large enough effect in the repeat runs; an effect the other way counts as inactive or inconclusive; also: nearly all actives have a fitted effect of over 55% in size; also: potency is read from the fitted curve at half-maximal effect)
Cytochrome P450 2D6 (Homo sapiens), sequence (P10635 whole entry, looked up): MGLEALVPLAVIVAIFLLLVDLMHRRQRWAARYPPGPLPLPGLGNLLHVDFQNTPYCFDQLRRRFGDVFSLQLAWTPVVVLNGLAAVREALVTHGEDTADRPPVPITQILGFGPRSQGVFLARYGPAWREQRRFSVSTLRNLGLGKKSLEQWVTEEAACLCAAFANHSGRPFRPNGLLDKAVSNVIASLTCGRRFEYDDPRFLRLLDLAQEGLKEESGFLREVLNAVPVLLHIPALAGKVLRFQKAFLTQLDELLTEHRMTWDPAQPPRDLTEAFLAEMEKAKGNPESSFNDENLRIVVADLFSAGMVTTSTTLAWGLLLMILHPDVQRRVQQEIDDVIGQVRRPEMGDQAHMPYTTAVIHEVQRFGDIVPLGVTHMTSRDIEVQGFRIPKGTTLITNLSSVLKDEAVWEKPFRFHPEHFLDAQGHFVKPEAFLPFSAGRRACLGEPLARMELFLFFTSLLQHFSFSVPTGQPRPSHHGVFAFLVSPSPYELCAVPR
How it was run: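 P450-Glo CYP2D6 system: proluciferin substrate converted by enzyme to luciferin, read by luminescence proportional to activity. Enzyme-substrate mix with compound 10 min at room temperature, then NADPH regeneration 1 h before detection reagent.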

[4] = molecular target: Cytochrome P450 2C9 (Homo sapiens) (UniProt P11712); experiment: Cytochrome P450 family 2 subfamily C member 9 (CYP2C9) small molecule antagonists: luciferase biochemical (cell-free) qHTS assay (AID 1645842; active = well fitted curve in the direction sought with a large enough effect in the repeat runs; an effect the other way counts as inactive or inconclusive; also: nearly all actives have a fitted effect of over 55% in size; also: potency is read from the fitted curve at half-maximal effect; as to activity change, negative = inhibition: % is scaled to controls: 0 for no effect and ±100 for the full control effect)
Cytochrome P450 2C9 (Homo sapiens), sequence (P11712 whole entry, looked up): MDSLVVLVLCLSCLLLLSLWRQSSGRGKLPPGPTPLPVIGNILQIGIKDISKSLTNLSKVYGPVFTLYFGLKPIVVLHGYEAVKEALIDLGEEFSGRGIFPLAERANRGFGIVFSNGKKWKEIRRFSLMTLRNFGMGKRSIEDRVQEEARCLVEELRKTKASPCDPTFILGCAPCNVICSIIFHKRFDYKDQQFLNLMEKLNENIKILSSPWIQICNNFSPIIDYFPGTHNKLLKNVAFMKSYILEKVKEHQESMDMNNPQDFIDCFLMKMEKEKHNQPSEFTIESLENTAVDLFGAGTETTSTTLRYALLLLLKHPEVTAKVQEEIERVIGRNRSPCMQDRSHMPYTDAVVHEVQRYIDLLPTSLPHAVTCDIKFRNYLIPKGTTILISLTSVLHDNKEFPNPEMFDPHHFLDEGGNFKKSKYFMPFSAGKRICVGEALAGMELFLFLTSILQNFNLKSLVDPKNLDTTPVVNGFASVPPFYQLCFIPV
How it was run: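 P450-Glo CYP2C9 system: proluciferin substrate with enzyme in mix containing 0.4% BSA, 10 min at room temperature, then NADPH regeneration solution added and incubated 1 h at 37C. Detection reagent stopped reaction; luminescence read after 20 min as RLU.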

[5] = Primary qHTS for inhibitors of nuclear receptor binding SET domain protein 2 (NSD2) in an isogenic RCH-ACV NSD2 p.E1099K mutant (9B) (AID 1645876); also: nearly all actives have a fitted effect of over 70% in size; also: potency is read from the fitted curve at half-maximal effect
[6] = Primary qHTS for inhibitors of nuclear receptor binding SET domain protein 2 (NSD2) in an RCH-ACV wild type WT cells (2C) (AID 1645877); also: nearly all actives have a fitted effect of over 70% in size; also: potency is read from the fitted curve at half-maximal effect
[7] = NCATS anti-infectives library activity on HEK293 viability as a counter-qHTS vs the C. elegans viability qHTS (AID 1745854);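 also: HEK293 cells exposed to compounds for 24 hr before the viability read; % is scaled to controls: 0 for no effect and ±100 for the full control effect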
How it was run: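 Counter-screen for cytotoxicity: HEK293, 24 hr, 37C, compounds up to 41.7 uM final (a dilution series, 1:5). Readout CellTiter-Glo luminescence, 10 min RT. Digitonin control, […] uM final.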

[8] = NCATS anti-infectives library activity on the primary C. elegans qHTS viability assay (AID 1745855; calls by dose curve); conditions: C. elegans worm area imaging, day 7; at 41.8 µM (top of the series) unless noted
How it was run: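 GFP read-out by 488 nm laser cytometry at day 0, 3 and 7, gated on object perimeter, area and peak intensity, scored viability of PE254-GFP-FLuc worms exposed to compound in S medium with bacterial capsules at 21 °C.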

[9] = molecular target: Cytochrome P450 3A4 (Homo sapiens) (UniProt P08684); experiment: Cytochrome P450 family 3 subfamily A member 4 (CYP3A4) small molecule antagonists: luciferase qHTS assay (AID 1645841; active = well fitted curve in the direction sought with a large enough effect in the repeat runs; an effect the other way counts as inactive or inconclusive; also: nearly all actives have a fitted effect of over 45% in size)
Cytochrome P450 3A4 (Homo sapiens), sequence (P08684 whole entry, looked up): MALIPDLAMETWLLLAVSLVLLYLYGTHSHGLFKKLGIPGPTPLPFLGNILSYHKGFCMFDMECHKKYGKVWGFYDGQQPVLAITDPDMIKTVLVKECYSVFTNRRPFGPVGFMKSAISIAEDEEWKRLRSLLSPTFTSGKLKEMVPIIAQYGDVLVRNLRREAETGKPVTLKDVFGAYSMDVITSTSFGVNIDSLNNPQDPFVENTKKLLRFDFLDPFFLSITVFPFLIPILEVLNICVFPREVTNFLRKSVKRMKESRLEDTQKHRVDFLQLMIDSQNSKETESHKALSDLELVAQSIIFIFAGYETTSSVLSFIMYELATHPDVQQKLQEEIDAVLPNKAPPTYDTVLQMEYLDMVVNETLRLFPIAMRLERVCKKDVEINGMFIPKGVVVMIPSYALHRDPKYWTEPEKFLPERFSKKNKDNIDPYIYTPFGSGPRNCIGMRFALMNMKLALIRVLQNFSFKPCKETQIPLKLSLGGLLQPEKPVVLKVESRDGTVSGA
How it was run: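 P450-Glo CYP3A4 enzyme with proluciferin substrate was preincubated with DMSO-dissolved compounds for 10 min at room temperature. NADPH regeneration solution started a 1 h reaction. Detection reagent stopped it, and luminescence was read after 20 min.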

[10] = molecular target: Papain (Carica papaya) (UniProt P00784); experiment: Primary qHTS assay for inhibitors of the protease papain (AID 1645873);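 also: papain turnover of Z-FR-AMC read as the AMC fluorescence gain over 10 min; % is scaled to controls: 0 for no effect and ±100 for the full control effect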
Papain (Carica papaya), sequence (P00784 whole entry, looked up): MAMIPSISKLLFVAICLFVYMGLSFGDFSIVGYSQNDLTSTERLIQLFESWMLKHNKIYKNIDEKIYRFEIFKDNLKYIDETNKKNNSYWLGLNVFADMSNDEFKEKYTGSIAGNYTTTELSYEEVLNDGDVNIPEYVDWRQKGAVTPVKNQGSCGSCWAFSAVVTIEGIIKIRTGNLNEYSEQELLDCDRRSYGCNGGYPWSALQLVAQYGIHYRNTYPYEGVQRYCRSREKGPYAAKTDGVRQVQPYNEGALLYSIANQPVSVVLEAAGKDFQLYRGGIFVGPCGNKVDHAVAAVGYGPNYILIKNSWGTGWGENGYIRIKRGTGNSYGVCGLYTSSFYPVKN

[11] = molecular target: Rap guanine nucleotide exchange factor 3 (Homo sapiens) (UniProt O95398); experiment: Confirmatory qHTS for antagonist of cAMP-regulated guanine nucleotide exchange factor 3 (EPAC1) (AID 1645880); also: potency is read from the fitted curve at half-maximal effect; nearly all actives have a fitted effect of over 55% in size
Rap guanine nucleotide exchange factor 3 (Homo sapiens), sequence (O95398 whole entry, looked up): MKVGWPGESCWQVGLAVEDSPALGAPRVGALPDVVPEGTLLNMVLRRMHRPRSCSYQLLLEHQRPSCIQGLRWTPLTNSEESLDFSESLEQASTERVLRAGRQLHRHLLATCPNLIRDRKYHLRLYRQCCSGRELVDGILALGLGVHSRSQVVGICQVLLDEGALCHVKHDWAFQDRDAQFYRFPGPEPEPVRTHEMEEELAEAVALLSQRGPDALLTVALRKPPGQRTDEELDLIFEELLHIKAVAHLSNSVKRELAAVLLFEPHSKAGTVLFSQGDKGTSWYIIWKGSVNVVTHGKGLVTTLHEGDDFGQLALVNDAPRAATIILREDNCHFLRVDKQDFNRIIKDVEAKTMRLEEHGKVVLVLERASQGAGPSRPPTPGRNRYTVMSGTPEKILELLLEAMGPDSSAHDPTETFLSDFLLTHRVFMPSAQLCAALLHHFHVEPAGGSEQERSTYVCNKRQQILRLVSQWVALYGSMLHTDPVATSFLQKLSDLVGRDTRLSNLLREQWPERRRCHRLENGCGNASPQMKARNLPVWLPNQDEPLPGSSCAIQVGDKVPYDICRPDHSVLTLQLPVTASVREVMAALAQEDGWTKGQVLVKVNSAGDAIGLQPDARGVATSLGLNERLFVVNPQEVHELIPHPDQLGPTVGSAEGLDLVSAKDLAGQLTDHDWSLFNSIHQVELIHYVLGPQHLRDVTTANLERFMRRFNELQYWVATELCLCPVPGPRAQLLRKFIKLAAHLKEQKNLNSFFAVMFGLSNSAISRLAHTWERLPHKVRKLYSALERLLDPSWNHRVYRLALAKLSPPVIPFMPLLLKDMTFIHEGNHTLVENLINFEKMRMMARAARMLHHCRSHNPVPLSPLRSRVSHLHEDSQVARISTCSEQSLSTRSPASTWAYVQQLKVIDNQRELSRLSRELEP
How it was run: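 Released BODIPY-GDP fluoresces less than Rap1-bound BODIPY-GDP; the signal is followed at 480/540 nm at 5-min intervals over 30 min, after 5 min at room temperature. Reactions contain 100 nM EPAC1, 250 nM RAP1B-BODIPY-GDP and 50 uM GDP; results are normalized to ATA and DMSO.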

[12] = molecular target: Rap guanine nucleotide exchange factor 3 (Homo sapiens) (UniProt O95398); experiment: Confirmatory qHTS for agonist of cAMP-regulated guanine nucleotide exchange factor 3 (EPAC1) (AID 1645881);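 also: EPAC1 catalysed release of BODIPY-GDP from Rap1B seen as fluorescence loss; 100% = effect of cAMP agonist control; nearly all actives have a fitted effect of over 75% in size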
[13] = molecular target: Rap guanine nucleotide exchange factor 4 (Homo sapiens) (UniProt Q8WZA2); experiment: Confirmatory qHTS for agonist of cAMP-regulated guanine nucleotide exchange factor 4 (EPAC2) (AID 1645884);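 also: nucleotide exchange releases bodipy-GDP from Rap1 and this lowers its fluorescence; % is scaled to controls: 0 for no effect and ±100 for the full control effect; nearly all actives have a fitted effect of over 65% in size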
Rap guanine nucleotide exchange factor 4 (Homo sapiens), sequence (Q8WZA2 whole entry, looked up): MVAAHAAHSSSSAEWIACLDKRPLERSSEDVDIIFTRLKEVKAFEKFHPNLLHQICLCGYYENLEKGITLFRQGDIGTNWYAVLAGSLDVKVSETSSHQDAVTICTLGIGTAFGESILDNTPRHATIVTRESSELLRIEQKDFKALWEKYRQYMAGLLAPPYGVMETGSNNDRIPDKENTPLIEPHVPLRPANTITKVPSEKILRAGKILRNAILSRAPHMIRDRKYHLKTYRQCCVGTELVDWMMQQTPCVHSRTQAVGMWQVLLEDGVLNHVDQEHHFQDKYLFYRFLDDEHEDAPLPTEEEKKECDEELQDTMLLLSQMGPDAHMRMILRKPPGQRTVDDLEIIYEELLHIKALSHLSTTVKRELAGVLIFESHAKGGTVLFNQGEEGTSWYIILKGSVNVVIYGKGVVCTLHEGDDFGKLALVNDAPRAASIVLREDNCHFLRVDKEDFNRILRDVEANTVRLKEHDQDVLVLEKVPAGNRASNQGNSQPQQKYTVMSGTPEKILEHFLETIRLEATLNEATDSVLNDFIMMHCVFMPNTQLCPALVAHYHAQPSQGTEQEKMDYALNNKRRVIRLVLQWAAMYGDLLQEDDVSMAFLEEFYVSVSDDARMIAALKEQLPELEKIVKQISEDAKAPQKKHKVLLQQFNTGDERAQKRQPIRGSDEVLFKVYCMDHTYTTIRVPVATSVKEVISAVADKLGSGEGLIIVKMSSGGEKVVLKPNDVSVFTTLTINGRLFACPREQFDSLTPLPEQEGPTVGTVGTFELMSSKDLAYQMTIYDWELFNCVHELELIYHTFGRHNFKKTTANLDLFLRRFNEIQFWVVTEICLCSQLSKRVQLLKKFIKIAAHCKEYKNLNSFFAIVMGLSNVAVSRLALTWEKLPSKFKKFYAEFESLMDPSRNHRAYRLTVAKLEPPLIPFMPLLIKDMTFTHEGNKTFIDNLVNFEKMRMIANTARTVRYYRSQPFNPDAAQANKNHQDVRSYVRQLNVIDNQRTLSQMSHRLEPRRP

[14] = molecular target: Rap guanine nucleotide exchange factor 4 (Homo sapiens) (UniProt Q8WZA2); experiment: Confirmatory qHTS for antagonist of cAMP-regulated guanine nucleotide exchange factor 4 (EPAC2) (AID 1645885); also: nearly all actives have a fitted effect of over 25% in size; also: potency is read from the fitted curve at half-maximal effect
[15] = molecular target: Rap guanine nucleotide exchange factor 3 (Homo sapiens) (UniProt O95398); experiment: Counterscreen qHTS for antagonist of cAMP-regulated guanine nucleotide exchange factor 3 (EPAC1) (AID 1645888); also: % of control where 0% means no effect
How it was run: (§1)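 Measured: fluorescence of BODIPY-GDP bound to Rap1B, which falls as exchange proceeds. Conditions include 50 uM competing GDP, 5 and 30 min reads, and a later cAMP challenge for antagonist detection.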

[16] = molecular target: Rap guanine nucleotide exchange factor 3 (Homo sapiens) (UniProt O95398); experiment: Counterscreen qHTS for agonist of cAMP-regulated guanine nucleotide exchange factor 3 (EPAC1) (AID 1645889); also: % of control where 0% means no effect; nearly all actives have a fitted effect of over 40% in size
How it was run: as §1

Cc1cccc(C)c1NC(=O)CN1CCCC1
active: Potency [3] 12.3 µM
inactive: Potency [1] | Potency [2] | Potency [4] | Potency [5] | Potency [6]

CCOC(=O)[C@H](CCc1ccccc1)N[C@@H](C)C(=O)N1[C@H](C(=O)O)C[C@@H]2CCC[C@@H]21
inactive: Potency [1] | Potency [2] | Potency [3] | Potency [4] | Potency [5] | Potency [6]

CCOCCn1c(N2CCCN(C)CC2)nc2ccccc21
active: Potency [3] 6.92 µM
inactive: Potency [1] | Potency [2] | Potency [4] | Potency [5] | Potency [6]

c1ccc(-c2nc[nH]c2-c2ccccc2)cc1
inactive: Potency [1] | Potency [2] | Potency [4]

COc1cc(C)nc(-n2nc(C)cc2OC)n1
inactive: Potency [1] | Potency [2] | Potency [3] | Potency [4] | Potency [5] | Potency [6]

CN1CCN(c2cc3c(cc2F)c(=O)c(C(=O)O)cn3-c2ccc(F)cc2)CC1
active: Potency [5] 11.9 µM | Potency [6] 7.5 µM
inactive: Potency [1] | Potency [2] | Potency [3] | Potency [4]

OCc1ccccn1
inactive: Potency [1] | Potency [2] | Potency [3] | Potency [4] | Potency [5] | Potency [6]

COc1cc(C(=O)N2CCCCCCC2)cc(OC)c1OC
inactive: Potency [1] | Potency [2] | Potency [3] | Potency [4] | Potency [5] | Potency [6]

O=C1C(O)=C(O)C(=O)C(O)=C1O
inactive: Potency [1] | Potency [2] | Potency [3] | Potency [4] | Potency [5] | Potency [6]

FC1(F)C(F)(F)C(F)(F)C2(F)C(F)(F)C(F)(F)C(F)(F)C(F)(F)C2(F)C1(F)F (centres undefined)
inactive: Potency [1] | Potency [2] | Potency [3] | Potency [4] | Potency [5] | Potency [6]

Cc1c[nH]c2ccccc12
inactive: Potency [1] | Potency [2] | Potency [3] | Potency [4] | Potency [5] | Potency [6]

O=C(O)CCc1nc2ccccc2[nH]1
inactive: Potency [1] | Potency [2] | Potency [3] | Potency [4] | Potency [5] | Potency [6] | outcome [7] | outcome [8]

CCCCC(CC)COC(=O)/C=C/c1ccc(OC)cc1 (centres undefined)
inactive: Potency [1] | Potency [2] | Potency [3] | Potency [5] | Potency [6]
active: Potency [4] 9.77 µM

O=C1c2cccc3c2[C@H](CCC3)CN1[C@@H]1CN2CCC1CC2
inactive: Potency [1] | Potency [2] | Potency [4]

C=C[C@@]1(C)CC(=O)[C@]2(O)[C@@]3(C)[C@@H](O)CCC(C)(C)[C@@H]3[C@H](O)[C@H](OC(C)=O)[C@@]2(C)O1
active: Potency [5] 0.841 µM
inactive: Potency [1] | Potency [2] | Potency [3]

COc1cc(C(=O)NCc2ccc(OCCN(C)C)cc2)cc(OC)c1OC
inactive: Potency [1] | Potency [2] | Potency [3] | Potency [4] | Potency [5] | Potency [6] | outcome [7]

O=C(CCCN1CC=C(n2c(=O)[nH]c3ccccc32)CC1)c1ccc(F)cc1
inactive: Potency [2] | Potency [4] | Potency [5] | Potency [6]
active: Potency [1] 25.1 µM | Potency [3] 0.246 µM

Cn1c(=O)c2[nH]c(Br)nc2n(C)c1=O
inactive: Potency [1] | Potency [2] | Potency [3] | Potency [4] | Potency [5] | Potency [6]

O=[N+]([O-])c1cccc(S(=O)(=O)NCCNS(=O)(=O)c2cccc([N+](=O)[O-])c2)c1
inactive: Potency [1] | Potency [2] | Potency [3] | Potency [5]

CC(C)[C@@H]1CC[C@@H](C)CC1=O
inactive: Potency [1] | Potency [2] | Potency [3] | Potency [4] | Potency [5] | Potency [6]

COc1ccccc1N1CCN(CCCCNC(=O)c2ccc(-c3ccc(C(C)=O)cc3)cc2)CC1
inactive: Potency [1] | Potency [2] | Potency [4] | Potency [5]

CCN(CC)CCNc1ccc(CO)c2sc3ccccc3c(=O)c12
inactive: outcome [7]

O=C(O)C1(C(=O)O)CCC1.[NH2-].[NH2-].[Pt+2]
inactive: Potency [9]

CC1(C)OC[C@@H]2O[C@@]3(C(=O)O)OC(C)(C)O[C@H]3[C@@H]2O1
inactive: Potency [9]

CN=C(N)NCCC[C@H](N)C(=O)O
inactive: outcome [10]

CCOC(=O)[C@H](CCc1ccccc1)N[C@@H](C)C(=O)N1[C@H](C(=O)O)C[C@H]2CCCC[C@@H]21
inactive: outcome [10]

NC(=O)n1c(O)c(C(=O)c2cccs2)c2cc(Cl)ccc21
inactive: Potency [6]

O[C@@H](c1cc(C(F)(F)F)nc2c(C(F)(F)F)cccc12)[C@H]1CCCCN1
active: Potency [6] 7.5 µM

CCc1oc2ccccc2c1C(=O)c1cc(Br)c(O)c(Br)c1
inactive: outcome [12] | outcome [13] | activity change, negative = inhibition [14] -17.2% [at 12.7 µM] | outcome [15] | outcome [16]
active: Potency [11] 39.5 µM and 39.8 µM | Potency [14] 27.8 µM

CCc1oc2ccccc2c1C(=O)c1cc(I)c(O)c(I)c1
active: Potency [14] 27.8 µM
inactive: outcome [12] | outcome [13]

O=C(Nc1ccc([N+](=O)[O-])cc1)Nc1ccc([N+](=O)[O-])cc1
inactive: Potency [2] | Potency [3] | Potency [4] | Potency [5] | Potency [6]

O=C(O)Cc1csc(-c2ccc(Cl)cc2)n1
inactive: Potency [2] | Potency [3] | Potency [4] | Potency [5] | Potency [6]

CCOc1ccccc1OCCN[C@H](C)Cc1ccc(OC)c(S(N)(=O)=O)c1
inactive: Potency [2] | Potency [4] | Potency [5] | Potency [6]
active: Potency [3] 15.5 µM
